Assay results from PubChem BioAssay AID1159580 (chemical genetic matrix, 2015).
“And” between values parts separate entries of the source, which are not always exact repeats. Equal values may be shown once. About 2,000 (36%) of roughly 5,500 compounds were called active. Inconclusive results (about 18%) are left out. No stated cut-off is given here; in the data, active means normalized growth mostly below about 0.91 (no sharp cut-off); inconclusive means no clear call, values can overlap the other calls; inactive means mostly above about 0.92. The list shows a part of the results.

Test: chemical genetic growth profiling, strain panel (AID 1159580);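 further: tested at 20 µM; growth read once vehicle control cultures reached saturation at 30 °C; 1 = growth at the plate median or of vehicle wells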
Settings: S. cerevisiae deletion strains, growth OD

Measured: normalized growth

CC(C)=CCCC1(C)C=Cc2c(O)c3c(c(CC=C(C)C)c2O1)OC12C(=CC4CC1C(C)(C)OC2(C/C=C(\C)C(N)=O)C4=O)C3=O (stereo unspecified)
inactive: locus YBR021W, strain FUR4, stronger effect = lower value 0.922 | locus YBR229C, strain ROT2, stronger effect = lower value 1 | locus YCL029C, strain bik1, stronger effect = lower value 0.977 | locus YDL035C, strain GPR1, stronger effect = lower value 0.932 | locus YDL074C, strain BRE1, stronger effect = lower value 0.899 | locus YDL101C, strain DUN1, stronger effect = lower value 0.96 | locus YDL134C, strain PPH21, stronger effect = lower value 0.914 | locus YDL185W, strain tfp1, stronger effect = lower value 0.996 | locus YDR101C, strain arx1, stronger effect = lower value 0.958 | locus YDR150W, strain NUM1, stronger effect = lower value 1 | locus YDR162C, strain NBP2, stronger effect = lower value 0.92 | locus YDR318W, strain mcm21, stronger effect = lower value 0.941 | locus YDR388W, stronger effect = lower value 0.96 | locus YDR502C, strain sam2, stronger effect = lower value 0.924 | locus YEL061C, strain CIN8, stronger effect = lower value 0.967 | locus YER110C, stronger effect = lower value 0.999 | locus YER167W, strain BCK2, stronger effect = lower value 0.965 | locus YGL078C, strain dbp3, stronger effect = lower value 0.963 | locus YGL086W, strain mad1, stronger effect = lower value 0.947 | locus YGL248W, strain PDE1, stronger effect = lower value 0.894 | locus YGR135W, strain pre9, stronger effect = lower value 0.923 | locus YGR252W, strain gcn5, stronger effect = lower value 0.856 | locus YHR030C, strain SLT2, stronger effect = lower value 0.995 and 0.925 | locus YHR079C, strain IRE1 (second series), stronger effect = lower value 0.99 | locus YHR079C, strain IRE1, stronger effect = lower value 0.933 | locus YHR094C, strain hxt1, stronger effect = lower value 0.995 | locus YHR129C, strain ARP1, stronger effect = lower value 0.944 | locus YHR200W, strain rpn10, stronger effect = lower value 0.946 | locus YIL066C, strain RNR3, stronger effect = lower value 0.878 | locus YIL073C, strain SPO22, stronger effect = lower value 0.801 | locus YIL125W, strain kgd1, stronger effect = lower value 0.943 | locus YIR030C, strain dcg1, stronger effect = lower value 0.959 | locus YJL095W, strain BCK1, stronger effect = lower value 0.875 and 0.963 | locus YJL134W, strain LCB3, stronger effect = lower value 1 | locus YJL168C, strain set2, stronger effect = lower value 0.987 | locus YJL187C, strain SWE1 (second series), stronger effect = lower value 0.929 | locus YJR043C, strain POL32, stronger effect = lower value 0.981 | locus YJR066W, strain TOR1, stronger effect = lower value 0.906 | locus YJR075W, strain HOC1, stronger effect = lower value 0.944 | locus YKL009W, strain mrt4, stronger effect = lower value 0.931 | locus YKL068W, stronger effect = lower value 0.995 | locus YKL085W, strain MDH1 (second series), stronger effect = lower value 0.99 | locus YKL085W, strain MDH1, stronger effect = lower value 0.99 | locus YKL190W, strain CNB1, stronger effect = lower value 0.985 | locus YLR039C, strain RIC1, stronger effect = lower value 0.898 | locus YLR058C, strain SHM2, stronger effect = lower value 0.946 | locus YLR102C, strain apc9, stronger effect = lower value 1.01 | locus YLR262C, strain YPT6, stronger effect = lower value 0.946 | locus YLR268W, strain sec22, stronger effect = lower value 0.896 | locus YLR330W, strain CHS5, stronger effect = lower value 0.95 | locus YLR342W, strain FKS1 (second series), stronger effect = lower value 0.913 | locus YLR371W, strain rom2, stronger effect = lower value 0.989 | locus YML016C, strain PPZ1, stronger effect = lower value 0.969 | locus YML032C, strain rad52, stronger effect = lower value 0.96 | locus YML124C, strain tub3, stronger effect = lower value 0.985 | locus YMR078C, strain ctf18, stronger effect = lower value 0.971 | locus YMR223W, strain ubp8, stronger effect = lower value 0.95 | locus YMR263W, strain SAP30, stronger effect = lower value 0.968 | locus YMR307W, strain GAS1, stronger effect = lower value 0.833 | locus YNL067W, strain RPL9B, stronger effect = lower value 0.951 | locus YNL153C, strain GIM3, stronger effect = lower value 0.958 | locus YNL183C, strain NPR1, stronger effect = lower value 0.868 | locus YNL233W, strain BNI4, stronger effect = lower value 0.915 | locus YNL250W, strain rad50, stronger effect = lower value 0.983 | locus YNL271C, strain bni1, stronger effect = lower value 0.993 | locus YNL298W, strain CLA4, stronger effect = lower value 0.989 | locus YNL322C, strain KRE1, stronger effect = lower value 0.976 | locus YNR052C, strain pop2, stronger effect = lower value 0.981 | locus YOL012C, strain htz1 0.568 | locus YOL147C, strain pex11, stronger effect = lower value 0.944 | locus YOR061W, strain CKA2, stronger effect = lower value 0.963 | locus YOR069W, strain VPS5, stronger effect = lower value 0.99 | locus YOR136W, strain idh2, stronger effect = lower value 0.98 | locus YOR144C, strain elg1, stronger effect = lower value 0.987 | locus YOR231W, strain MKK1, stronger effect = lower value 0.937 | locus YOR316C, strain cot1, stronger effect = lower value 0.995 | locus YPL055C, strain LGE1, stronger effect = lower value 0.866 | locus YPL256C, strain CLN2, stronger effect = lower value 0.944 | locus YPR119W, strain clb2, stronger effect = lower value 0.989 | locus YPR141C, strain kar3, stronger effect = lower value 0.996 | locus YPR163C, strain tif3, stronger effect = lower value 0.982 | locus YPR167C, strain met16, stronger effect = lower value 0.958 | strain wtn01, stronger effect = lower value 0.937
active: locus YDL192W, strain arf1, stronger effect = lower value 0.913 | locus YER155C, strain BEM2, stronger effect = lower value 0.89 | locus YGR229C, strain SMI1, stronger effect = lower value 0.761 | locus YKR001C, strain vps1, stronger effect = lower value 0.842 | locus YLR113W, strain HOG1, stronger effect = lower value 0.852 | locus YLR418C, strain cdc73, stronger effect = lower value 0.699 | locus YNL307C, strain MCK1, stronger effect = lower value 0.844 | locus YOR184W, strain ser1, stronger effect = lower value 0.872
